Results: PubChem BioAssay (NCATS)
Results filed as inconclusive are left out. Active and inactive are the calls of the source. Calls follow the shape of the dose curve; as a rule, active = well fitted inhibition curve with a large enough effect; inconclusive = small, poorly fitted or top-dose-only effect; inactive = flat fitted curve, though single readings scatter.

Columns and labels:
Experiment in all cases: qHTS profiling for inhibitors of Plasmodium falciparum proliferation (AID 504749); also: nearly all actives have a fitted effect of over 60% in size
3D7 = settings: P. falciparum in erythrocytes, SYBR Green DNA, 72 h; series mostly up to 28.7 µM
Method in brief: (§1)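 Infected RBCs, 0.3% parasitemia/2.5% Hct final; cpd 72 h, 37 C, 5% CO2; lysis buffer with saponin/triton/SYBR Green I, o/n RT dark; FI 485/535; norm. to artemisinin (0.29 uM) and DMSO.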

ATS95 = settings: P. falciparum in erythrocytes, SYBR Green DNA, 72 h; series mostly up to 28.7 µM
Method in brief: as §1

C2A = settings: P. falciparum in erythrocytes, SYBR Green DNA, 72 h; series mostly up to 28.7 µM
Method in brief: as §1

CP217 = settings: P. falciparum in erythrocytes, SYBR Green DNA, 72 h; series mostly up to 28.7 µM
Method in brief: as §1

CP237 = settings: P. falciparum in erythrocytes, SYBR Green DNA, 72 h; series mostly up to 28.7 µM
Method in brief: as §1

CP238 = settings: P. falciparum in erythrocytes, SYBR Green DNA, 72 h; series mostly up to 28.7 µM
Method in brief: as §1

CP250 = settings: P. falciparum in erythrocytes, SYBR Green DNA, 72 h; series mostly up to 12.8 µM
Method in brief: as §1

CP252 = settings: P. falciparum in erythrocytes, SYBR Green DNA, 72 h; series mostly up to 12.8 µM
Method in brief: as §1

CP256 = settings: P. falciparum in erythrocytes, SYBR Green DNA, 72 h; series mostly up to 28.7 µM
Method in brief: as §1

CP262 = settings: P. falciparum in erythrocytes, SYBR Green DNA, 72 h; series mostly up to 28.7 µM
Method in brief: as §1

CP265 = settings: P. falciparum in erythrocytes, SYBR Green DNA, 72 h; series mostly up to 12.8 µM
Method in brief: as §1

CP286 = settings: P. falciparum in erythrocytes, SYBR Green DNA, 72 h; series mostly up to 28.7 µM
Method in brief: as §1

ECU = settings: P. falciparum in erythrocytes, SYBR Green DNA, 72 h; series mostly up to 28.7 µM
Method in brief: as §1

FAB9 = settings: P. falciparum in erythrocytes, SYBR Green DNA, 72 h; series mostly up to 28.7 µM
Method in brief: as §1

HB3 = settings: P. falciparum in erythrocytes, SYBR Green DNA, 72 h; series mostly up to 28.7 µM
Method in brief: as §1

N140 = settings: P. falciparum in erythrocytes, SYBR Green DNA, 72 h; series mostly up to 28.7 µM
Method in brief: as §1

P93_24 = settings: P. falciparum in erythrocytes, SYBR Green DNA, 72 h; series mostly up to 28.7 µM
Method in brief: as §1

PAD = settings: P. falciparum in erythrocytes, SYBR Green DNA, 72 h; series mostly up to 28.7 µM
Method in brief: as §1

PC15 = settings: P. falciparum in erythrocytes, SYBR Green DNA, 72 h; series mostly up to 28.7 µM
Method in brief: as §1

SC27B = settings: P. falciparum in erythrocytes, SYBR Green DNA, 72 h; series mostly up to 28.7 µM
Method in brief: as §1

Measured: Potency

C[C@]12CC[C@H](O)CC1=CCC1C2CC[C@]2(C)C(=O)CC[C@@H]12 (stereo not given in full)
inactive: 3D7 | ATS95 | C2A | CP217 | CP237 | CP238 | CP250 | CP252 | CP256 | CP262 | CP265 | CP286 | ECU | FAB9 | HB3 | N140 | P93_24 | PAD | PC15 | SC27B
